# Bioassay records (PubChem)
# Hits are enriched below; roughly 2.2% of the tested compounds scored in any of these assays.
# TLR4-MyD88 BLA = inhibitors of human TLR4-MyD88 binding | inhibition, % at 8.4 µM | HeLa CL3-4 TLR4/MyD88 BLA complementation, FRET ratio | O00206+Q99836 | 0.18% of 200,000 active; in the data active = inhibition above about 25%;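 note: 0% = vehicle and 100% = reference inhibitor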
# Target sequence (O00206 whole entry, looked up): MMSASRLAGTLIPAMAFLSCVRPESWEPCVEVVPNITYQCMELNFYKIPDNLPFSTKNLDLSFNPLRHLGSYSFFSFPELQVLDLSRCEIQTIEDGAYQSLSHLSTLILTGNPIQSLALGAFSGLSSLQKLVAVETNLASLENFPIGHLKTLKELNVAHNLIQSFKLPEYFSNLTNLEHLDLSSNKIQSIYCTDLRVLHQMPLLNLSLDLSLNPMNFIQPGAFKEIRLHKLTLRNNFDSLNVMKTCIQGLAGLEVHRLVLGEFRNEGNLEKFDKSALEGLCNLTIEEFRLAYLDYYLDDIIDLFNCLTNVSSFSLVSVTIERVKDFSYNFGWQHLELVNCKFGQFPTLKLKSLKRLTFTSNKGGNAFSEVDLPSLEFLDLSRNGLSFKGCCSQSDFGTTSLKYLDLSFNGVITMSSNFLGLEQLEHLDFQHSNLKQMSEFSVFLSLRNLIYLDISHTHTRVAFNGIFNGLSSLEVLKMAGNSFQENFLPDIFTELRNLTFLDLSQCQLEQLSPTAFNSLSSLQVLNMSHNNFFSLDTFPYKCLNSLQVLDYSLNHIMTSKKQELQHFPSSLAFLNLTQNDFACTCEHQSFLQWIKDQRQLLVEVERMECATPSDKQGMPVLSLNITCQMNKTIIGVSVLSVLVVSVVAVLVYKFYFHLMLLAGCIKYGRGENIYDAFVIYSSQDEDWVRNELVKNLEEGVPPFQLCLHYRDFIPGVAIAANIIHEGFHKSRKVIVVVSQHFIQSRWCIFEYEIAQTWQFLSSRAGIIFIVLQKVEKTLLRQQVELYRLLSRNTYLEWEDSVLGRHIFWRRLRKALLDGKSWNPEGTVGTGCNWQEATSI
# Target sequence (Q99836 whole entry, looked up): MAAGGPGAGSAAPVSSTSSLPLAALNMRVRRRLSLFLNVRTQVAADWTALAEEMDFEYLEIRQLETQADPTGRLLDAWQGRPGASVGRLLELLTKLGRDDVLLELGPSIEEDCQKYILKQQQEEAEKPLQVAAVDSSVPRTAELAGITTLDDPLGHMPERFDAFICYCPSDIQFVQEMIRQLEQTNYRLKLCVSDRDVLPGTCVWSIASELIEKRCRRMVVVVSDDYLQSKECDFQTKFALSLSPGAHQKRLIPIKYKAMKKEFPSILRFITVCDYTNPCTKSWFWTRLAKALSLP
# GRK2 inh = blocks RNA aptamer binding to human GRK2 | P25098 | bead flow cytometry, FAM-aptamer displacement from GRK2 | inhibition of aptamer binding, % at 10 µM | 0.59% of 330,000 active | AID 488847;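 active = inhibition of aptamer binding above 40%, roughly 3 SD of noise, on plates passing a quality check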;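 note: median bead fluorescence of bound FAM aptamer so fluorescent compounds give negative values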
# TMEM16A inh = inhibitors of mouse TMEM16A calcium-activated chloride channel. normalized B-score (activity score, 25-100; higher = stronger inhibition) at 10 µM. 1.2% of 310,000 active. Q8BHY3. HEK293 TMEM16A/YFP iodide influx fluorescence, ionomycin;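 active = ratio plate-corrected score three or more library SD toward inhibition, starting fluorescence score within five deviations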;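 note: score derived from kinetic fluorescence span divided by baseline fluorescence per well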
# TLR9-MyD88 block = inhibitors of human TLR9-MyD88 binding. Q9NR96+Q99836. CHO BLA complementation TLR9-MyD88, CCF4 FRET ratio. inhibition, % at 4.98 µM. 0.21% of 340,000 active;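 active = inhibition above the mean over all tested compounds plus 3 SD, cut at about 21% in these data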;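 note: 0% = DMSO only wells and 100% = clavulanate BLA inhibitor control wells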
# NOD2 RIPK2 PPI = NOD2-RIPK2 protein interaction inhibition; 0.38% of 360,000 active; CHO BLA complementation NOD2-RIPK2, CCF4 ratio; O43353; inhibition, % at 4.98 µM; AID 624267; in the data active = inhibition above about 21%;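 note: 0% = vehicle only and 100% = reference blocker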
# TMEM16A act = mouse TMEM16A channel activation, primary screen. Q8BHY3. HEK293 TMEM16A/YFP-H148Q/I152L, iodide quench fluorescence; hits give low values. B-score at 10 µM. 0.3% of 340,000 active;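 active = fluorescence-ratio B-score plate-corrected deviation score at least 3 library SD below zero, with starting fluorescence score within 5 deviations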;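 note: channel opened by trigger with iodide after compound preincubation; score built on the fluorescence ratio of max minus min over baseline; more negative score means more quench and so TMEM16A activation or potentiation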
# TMEM16A reconf = TMEM16A (mouse) chloride channel inhibition, re-confirmation | HEK293 TMEM16A/YFP-H148Q, iodide quench fluorescence; ionomycin added to raise cell calcium | inhibition, % at 10 µM | shares compounds with TMEM16A inh | AID 652189 | 39% of 2,300 active;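 active = mean duplicate percent inhibition, scaled so buffer wells are 0 and the reference blocker 100, over three buffer SD above buffer mean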
# TMEM16A Ca cntr = alters calcium mobilization in TMEM16A HEK293 cells, counter-screen; shares compounds with TMEM16A inh; TMEM16A/YFP HEK293, Fluo4 calcium mobilization; 2% of 2,300 active; calcium response (% of ionomycin), % at 10 µM;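 active = duplicate-averaged calcium signal over 20% of the ionomycin maximum, relative to buffer baseline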;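 note: each well's signal is peak minus trough fluorescence divided by its pre-addition baseline; 0% = buffer wells and 100% = ionomycin wells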
# Parental YFP cnt = parental YFP-HEK293 iodide quench counter-screen activity | shares compounds with TMEM16A inh | ionomycin | YFP ratio F(max-min)/F0 at 10 µM | 2,300 tested, under 10 active;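 active = yellow fluorescent protein signal ratio exceeding the buffer control mean by over 5 SD of those controls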;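 note: ratio is mean of duplicate wells from kinetic YFP trace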
# ClC-1 inh = selectivity of TMEM16A inhibitors: inhibition of rat ClC-1 chloride channel. shares compounds with TMEM16A inh. AID 652236. CHO ClC-1-YFP, iodide influx fluorescence quench; iodide control reads 0, buffer control 100. 2,300 tested, under 10 active. ratio percent, % at 10 µM;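 active = duplicate-mean ratio percent above the mean of iodide-only control wells, which defines zero, plus 5 of their SD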;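 note: higher percent means stronger block of ClC-1 iodide influx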
# * = called active by the depositor; i = inactive; / = no result shown.
SMILES,TLR4-MyD88 BLA,GRK2 inh,TMEM16A inh,TLR9-MyD88 block,NOD2 RIPK2 PPI,TMEM16A act,TMEM16A reconf,TMEM16A Ca cntr,Parental YFP cnt,ClC-1 inh
O=C(NCc1ccccc1)C(c1ccncc1)N(C(=O)c1ccccn1)c1ccccc1 (centres undefined),/,0.0,i,-5.6,-11.5,i,/,/,/,/
CCC(Sc1ccc2nnc(-c3ccc(OC)c(OC)c3)n2n1)C(=O)O (centres undefined),10.8,0.0,100*,-1.1,-2.4,i,i,i,-0.787,-6.0
CCCCNC(=O)C(NC(=O)c1ccc(-c2ccccc2)cc1)C(=O)c1ccccc1 (centres undefined),/,/,/,/,-16.7,/,/,/,/,/
CC(C)C[C@@]12C(=O)N(c3cccc(F)c3)C(=O)N1[C@H](c1ccc(Cl)cc1)[C@@H]1C(=O)N(C3CCCCC3)C(=O)[C@@H]12,/,0.0,i,11.7,-6.6,i,/,/,/,/
CCc1ccc(Nc2n[n+](-c3ccccc3)c(-c3cc(OC)c(OC)cc3Br)s2)cc1,/,0.0,i,3.7,-6.9,i,/,/,/,/
CC(=O)Nc1ccc(SC[C@H](Cc2ccccc2)N2CC[C@@H](C(C)(C)C)CCC2=O)cc1,/,10.0,/,-6.0,8.4,i,/,/,/,/
O=C1[C@@H]2C(c3cccnc3)=NO[C@@H]2C(=O)N1c1ccc(Br)cc1,/,5.0,i,-9.1,3.7,i,/,/,/,/
CC(=O)c1c(C)[nH]c(C(=O)CSc2nc3ccc(C)cc3[nH]2)c1C,2.6,0.0,i,-10.2,6.8,i,i,i,-0.822,-1.0
COc1ccccc1C(CC(=O)c1ccccc1)CC(=O)c1ccccc1,4.2,3.0,100*,1.8,-16.6,i,i,i,-0.96,-14.0
Cc1ccccc1Nc1nc(NCc2ccco2)c2ccccc2n1,9.0,0.0,25*,-0.2,6.0,i,32.0%*,i,-1.17,-7.0
Cc1ccc(NC(=O)CSc2nnc(-c3ccccc3Br)o2)cc1C,-0.9,0.0,i,6.1,1.5,i,/,/,/,/
CCC(=O)N(CC)C1=C(O)c2ccccc2C(=O)C1=O,11.5,4.0,25*,-8.7,-3.3,i,25.5%*,i,-0.782,-10.5
CC(C)OC(=O)C1C2C=CC3(CN(C(C)c4ccc(Br)cc4)C(=O)C13)O2 (centres undefined),-4.6,2.0,25*,4.6,4.5,i,i,i,-1.16,-14.0
CCOC(=O)c1c(-c2cccs2)csc1NC(=O)CCCC(=O)O,-3.5,1.0,i,-4.5,-1.2,i,/,/,/,/
Fc1ccc(NC(=S)Nc2ccccc2OC(F)F)cc1Cl,-1.1,0.0,100*,5.4,-0.1,i,63.0%*,i,-1.43,-29.5
O=C1CC(c2ccco2)Cc2nc(N3CCN(Cc4ccc5c(c4)OCO5)CC3)ncc21 (centres undefined),-1.2,1.0,25*,-3.1,8.5,i,i,i,-0.946,-4.5
Cc1cccc(C)c1-n1nnnc1C(c1cc2ccccc2o1)N1CCN(C/C=C/c2ccccc2)CC1 (centres undefined),/,/,/,/,-2.3,/,/,/,/,/
Cc1[nH]c(C)c(S(=O)(=O)Nc2ccccc2Cl)c1C(=O)N1CCCC1,/,0.0,i,-4.9,-4.5,i,/,/,/,/
CN(CC(CC(=O)Nc1nncs1)c1ccccc1)S(=O)(=O)c1ccc(Br)cc1 (centres undefined),-1.9,2.0,100*,-16.6,0.7,i,i,i,-0.961,-11.5
COCCNC(=O)COc1coc(CN2CCN(Cc3ccccc3)CC2)cc1=O,/,0.0,i,-2.9,-5.7,i,/,/,/,/
COc1ccc(-n2nc(C(=O)NCC(=O)NCCc3ccc(OC)c(OC)c3)c3ccccc3c2=O)cc1Cl,/,0.0,25*,-1.1,-9.1,i,i,i,-1.34,-3.5
COc1ccc(CNC(=O)c2csc(Cc3ccc(Cl)cc3)n2)cc1,9.7,4.0,100*,-9.1,4.6,i,i,i,-1.16,-10.0
Cc1cc(C)cc(NC(=S)/C(=C(\[O-])c2ccc(Cl)s2)[n+]2cccc(C)c2)c1,2.5,2.0,i,-1.6,-8.8,i,/,/,/,/
CN(CC(=O)NCc1ccc2c(c1)OCO2)S(=O)(=O)c1ccc(F)cc1,/,3.0,i,-0.6,-9.0,i,/,/,/,/
CCN(CC)S(=O)(=O)c1ccc(NC(=O)C(OC)c2ccccc2)cc1 (centres undefined),10.2,2.0,25*,-3.6,0.9,i,i,i,-1.33,-2.5
SMILES,TLR4-MyD88 BLA,GRK2 inh,TMEM16A inh,TLR9-MyD88 block,NOD2 RIPK2 PPI,TMEM16A act,TMEM16A reconf,TMEM16A Ca cntr,Parental YFP cnt,ClC-1 inh
CC1(Cc2ccccc2Cl)C(=O)Nc2c(Cl)ccc(Cl)c21 (centres undefined),/,/,/,/,1.0,/,/,/,/,/
CC(=O)c1cccc(NC(=O)Nc2ccc3c(c2)N(C)C(=O)CS3)c1,-1.1,0.0,25*,-4.2,-7.5,i,34.5%*,i,-1.05,-15.0
Cc1cccc(CSC(=N)N)c1,-16.1,5.0,i,4.7,-7.9,i,/,/,/,/
NS(=O)(=O)c1ccc(N2N=C(c3ccccc3)CC2c2ccccc2Cl)cc1 (centres undefined),/,0.0,/,-6.1,-12.2,/,/,/,/,/
Cc1ccc(S(=O)(=O)N2CC(=O)N3CCN(CCN)C3C2)cc1 (centres undefined),/,0.0,/,6.8,-4.8,i,/,/,/,/
CCC(=O)Oc1ccc(C/C(=N\O)c2ccc(O)cc2O)o1,11.1,4.0,25*,-0.6,0.7,i,24.0%*,i,-0.934,-20.5
Cc1cccc(C)c1-n1nnnc1C(c1ccnc2ccccc12)N1CCN(c2ccccc2F)CC1 (centres undefined),/,/,/,/,-0.9,/,/,/,/,/
COc1ccc(S(=O)(=O)N2CCC(O)(c3ccc(Cl)cc3)CC2)cc1,-9.7,0.0,25*,-12.2,12.6,i,21.0%*,i,-1.06,-9.5
COc1ccc(C2CC(=O)c3cnc(N4CCN(Cc5ccccc5)CC4)nc3C2)cc1 (centres undefined),-2.6,0.0,25*,1.0,-7.2,i,i,i,-1.15,-5.0
CCn1cc(C(=O)N2CC(C)CC(C)C2)c(=O)c2cc(S(=O)(=O)N(C)C)ccc21 (centres undefined),-17.6,0.0,i,-8.8,-10.0,i,/,/,/,/
CCOC(=O)Cn1nc(-c2ccc(Cl)cc2)cc1N,-0.8,0.0,100*,6.9,0.4,i,i,i,-1.43,-9.0
CN(CCCC(=O)Nc1ccncc1)S(=O)(=O)c1ccc(Cl)cc1,4.5,0.0,100*,6.7,-1.3,i,i,i,-0.917,-23.0
Cc1cccc(S(=O)(=O)NC(=O)C2(C)CCN2C(=O)Cc2ccc(C(C)(C)C)cc2)c1 (centres undefined),/,/,/,/,6.3,/,/,/,/,/
